# Source: PMC5540273 (PLoS ONE, 2017)
# System: RAF1
# Settings: concentration: 1 μM,replicates: in singlicate; n = 1
# 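Also: KINOMEscan kinase panel screen.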
row,Structure (SMILES),%Inh
1,CNC(=O)c1ccccc1Sc1ccc2c(/C=C/c3ccccn3)n[nH]c2c1,3%
2,O=C(NCCNc1ccnc(NCc2ccc(F)cc2)n1)c1cc2ccccc2s1 [GSK1379944],11%
3,CN(C)CCOc1ccc(-c2cc(-c3c[nH]nc3-c3ccccn3)ccn2)cc1 [GW835314],28%
4,Cc1cc(C(=O)Nc2ccc(Oc3ccc4nc(NC(=O)C5CC5)cn4n3)cc2)nn1-c1ccccc1,75%
5,Cc1ccc(-n2nc(C(C)(C)C)cc2NC(=O)Nc2ccc(OCCN3CCOCC3)c3ccccc23)cc1 [GW839464],26%
6,CCN(CC)CCCCNc1ncc2cc(-c3c(Cl)cccc3Cl)c(NC(=O)NC(C)(C)C)nc2n1,87%
7,CCN(CC)CCOc1ccc(Nc2ncc3cc(-c4c(Cl)cccc4Cl)c(=O)n(C)c3n2)cc1 [SB-601273],97%
8,Cc1cc2cn[nH]c2cc1-c1cccc2c(N)c(C(N)=O)nnc12,0%
9,CC(C)Nc1cc(-c2ccc3c(N)n[nH]c3c2)nc(N)n1 [GSK2221681],0%
10,C[C@@H](Oc1cc(-c2cnn(C3CCNCC3)c2)cnc1N)c1c(Cl)ccc(F)c1Cl,0%
11,Cl.Cl.Nc1nc(-c2ccc3c(N)n[nH]c3c2)cc(N2CCCC(NC(=O)c3ccccc3)C2)n1 (stereo not drawn) [GSK2286775],9%
12,CC(C)N1C(=O)Cc2cc(Nc3ncc(C(F)(F)F)c(NCc4cccc(S(C)(=O)=O)c4)n3)ccc21,0%
13,Cl.Cl.NC[C@H](Cc1ccc(C(F)(F)F)cc1)NC(=O)c1cc(Br)c(-c2ccnc3[nH]ccc23)s1 [GSK1487252],10%
14,C[C@@H]1CCN(C(=O)CC#N)C[C@@H]1N(C)c1ncnc2[nH]ccc12,0%
15,CN(C)CC(O)COc1ccc(Nc2nccc(-c3cnn4nc(N5CCOCC5)ccc34)n2)cc1 (stereo not drawn) [GW767488],6%
16,Cc1occc1-c1nc(N)c(OC[C@@H](N)Cc2c[nH]c3ccccc23)cc1-c1cc2c(C)n[nH]c2cn1 [GSK1660450],0%
17,Cc1ccc2c(-c3ccncc3)c(-c3ccc(F)cc3)nn2c1.Cl [GW461484],19%
18,C[C@H]1Oc2cc(cnc2N)-c2c(nn(C)c2C#N)CN(C)C(=O)c2ccc(F)cc21,0%
19,NC(=O)c1cc(-c2ccccc2)cc2c(C3CCNCC3)c[nH]c12 [GSK301362],3%
20,C=CC(=O)Nc1cc2c(Nc3ccc(F)c(Cl)c3)ncnc2cc1OCCCN1CCOCC1 [GW781483],0%
21,CCn1c(-c2nonc2N)nc2c(C#CC(C)(C)O)nc(OCCN)cc21.Cl.Cl [GSK902056],0%
22,Cc1n[nH]c2ccc(-c3cc(OC[C@@H](N)Cc4ccccc4)cnc3-c3ccoc3)cc12.O=C(O)C(F)(F)F.O=C(O)C(F)(F)F [GSK507358],0%
23,Cl.Cl.NC[C@H](CC1CCCCC1)NC(=O)c1cc(Br)c(-c2ccnc3[nH]ccc23)s1 [GSK1581427],2%
24,COc1ccc(C[C@@H](CN)NC(=O)c2cc(Br)c(-c3ccnc4[nH]ccc34)s2)cc1.Cl.Cl [GSK1389063],5%
25,Cl.Oc1cc(-c2nc(-c3ccccc3)[nH]c2-c2ccncc2)ccc1Cl [SB-386023],97.9%
26,Nc1nc(Nc2ccccc2)cc(-c2ccc3c(N)n[nH]c3c2)n1 [GSK2225749],0%
27,O=C(NCCCN1CCOC1=O)c1cnc(NCc2cc(Cl)ccc2Cl)nc1NC1CCCC1,7%

# System: RET
# Settings: concentration: 1 μM,replicates: in singlicate; n = 1
row,Structure (SMILES),%Inh
1,O=C(NCCNc1ccnc(NCc2ccc(F)cc2)n1)c1cc2ccccc2s1 [GSK1379944],79%
2,CN(C)CCOc1ccc(-c2cc(-c3c[nH]nc3-c3ccccn3)ccn2)cc1 [GW835314],36%
3,Cc1cc(C(=O)Nc2ccc(Oc3ccc4nc(NC(=O)C5CC5)cn4n3)cc2)nn1-c1ccccc1,81%
4,Cc1ccc(-n2nc(C(C)(C)C)cc2NC(=O)Nc2ccc(OCCN3CCOCC3)c3ccccc23)cc1 [GW839464],54%
5,CCN(CC)CCCCNc1ncc2cc(-c3c(Cl)cccc3Cl)c(NC(=O)NC(C)(C)C)nc2n1,96.5%
6,CCN(CC)CCOc1ccc(Nc2ncc3cc(-c4c(Cl)cccc4Cl)c(=O)n(C)c3n2)cc1 [SB-601273],100%
7,Cc1cc2cn[nH]c2cc1-c1cccc2c(N)c(C(N)=O)nnc12,19%
8,CC(C)Nc1cc(-c2ccc3c(N)n[nH]c3c2)nc(N)n1 [GSK2221681],0%
9,Cl.Cl.Nc1nc(-c2ccc3c(N)n[nH]c3c2)cc(N2CCCC(NC(=O)c3ccccc3)C2)n1 (stereo not drawn) [GSK2286775],0%
10,CC(C)N1C(=O)Cc2cc(Nc3ncc(C(F)(F)F)c(NCc4cccc(S(C)(=O)=O)c4)n3)ccc21,86%
11,Cl.Cl.NC[C@H](Cc1ccc(C(F)(F)F)cc1)NC(=O)c1cc(Br)c(-c2ccnc3[nH]ccc23)s1 [GSK1487252],74%
12,CN(C)CC(O)COc1ccc(Nc2nccc(-c3cnn4nc(N5CCOCC5)ccc34)n2)cc1 (stereo not drawn) [GW767488],17%
13,Cc1occc1-c1nc(N)c(OC[C@@H](N)Cc2c[nH]c3ccccc23)cc1-c1cc2c(C)n[nH]c2cn1 [GSK1660450],23%
14,Cc1ccc2c(-c3ccncc3)c(-c3ccc(F)cc3)nn2c1.Cl [GW461484],14%
15,C[C@H]1Oc2cc(cnc2N)-c2c(nn(C)c2C#N)CN(C)C(=O)c2ccc(F)cc21,22%
16,NC(=O)c1cc(-c2ccccc2)cc2c(C3CCNCC3)c[nH]c12 [GSK301362],7%
17,C=CC(=O)Nc1cc2c(Nc3ccc(F)c(Cl)c3)ncnc2cc1OCCCN1CCOCC1 [GW781483],38%
18,CCn1c(-c2nonc2N)nc2c(C#CC(C)(C)O)nc(OCCN)cc21.Cl.Cl [GSK902056],23%
19,Cc1n[nH]c2ccc(-c3cc(OC[C@@H](N)Cc4ccccc4)cnc3-c3ccoc3)cc12.O=C(O)C(F)(F)F.O=C(O)C(F)(F)F [GSK507358],8%
20,Cl.Cl.NC[C@H](CC1CCCCC1)NC(=O)c1cc(Br)c(-c2ccnc3[nH]ccc23)s1 [GSK1581427],25%
21,COc1ccc(C[C@@H](CN)NC(=O)c2cc(Br)c(-c3ccnc4[nH]ccc34)s2)cc1.Cl.Cl [GSK1389063],98.4%
22,Cl.Oc1cc(-c2nc(-c3ccccc3)[nH]c2-c2ccncc2)ccc1Cl [SB-386023],66%
23,Nc1nc(Nc2ccccc2)cc(-c2ccc3c(N)n[nH]c3c2)n1 [GSK2225749],6%
24,O=C(NCCCN1CCOC1=O)c1cnc(NCc2cc(Cl)ccc2Cl)nc1NC1CCCC1,22%
